Records with an inconclusive call do not appear. The source made the active and inactive calls. Unless noted, calls come from the whole dose curve; as a rule, active = well fitted curve in the direction sought with a large enough effect in the repeat runs; inconclusive = weak or mixed curves; inactive = no such curve, though single readings can be large; an effect the other way counts as inactive or inconclusive.

Test [1] in a line: qHTS RealTime-Glo MT Cell Viability Assay in HEK293 cells - 0 hour (AID 1224880). Note: top concentration of the series differs between compounds; nearly all actives have a fitted effect of over 45% in size. The method in brief: (§1)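 Tox21 screen in HEK293 using RealTime-Glo MT chemistry, with cells and reagent co-dispensed. Luminescence proportional to viable cell number was captured at intervals during 40 h compound exposure at 37 C.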
The nature of test [2]: A CellTox Green Cytotoxicity Assay to monitor cytotoxicity in HepG2 cells - 0 hour (AID 1224882). Note: nearly all actives have a fitted effect of over 35% in size. The procedure, abridged:
(§2)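 Nonlytic assay: viable cells exclude the dye, so fluorescence scales with cell death. HepG2 at 600 cells/well, compounds added after 5 h, signal read across 40 h.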

Test [3] is described as follows: A CellTox Green Cytotoxicity Assay to monitor cytotoxicity in HepG2 cells - 32 hour (AID 1224883). Note: nearly all actives have a fitted effect of over 50% in size. Note: potency is the fitted concentration of half-maximal effect. The procedure, abridged:
as §2

Test [4] in a line: A CellTox Green Cytotoxicity Assay to monitor cytotoxicity in HEK293 cells - 8 hour (AID 1224884). Note: nearly all actives have a fitted effect of over 35% in size. The procedure, abridged:
(§3)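 Seeding of HEK293 cells together with cytotoxicity dye preceded a 5 h incubation at 37 C/5% CO2. Test compounds in DMSO were then added and fluorescence monitored across 40 h.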

Test [5] in a line: qHTS RealTime-Glo MT Cell Viability Assay in HepG2 cells - 16 hour (AID 1224885). Note: nearly all actives have a fitted effect of over 50% in size. The procedure, abridged: (§4)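 HepG2 cells (600/well) were dispensed with RealTime-Glo reagents, incubated 5 h at 37 °C, then treated with compounds in DMSO for up to 40 h. Nonlytic NanoLuc luminescence reflecting viable cells was read at each stated time point.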
Test [6] in a line: qHTS RealTime-Glo MT Cell Viability Assay in HEK293 cells - 24 hour (AID 1224886). Note: nearly all actives have a fitted effect of over 50% in size. Note: potency is the fitted concentration of half-maximal effect. The method in brief: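 HEK293 cells seeded with NanoLuc/prosubstrate reagent, rested 5 h at 37 C, then dosed and kept at 37 C up to 40 h. Nonlytic real-time luminescence from viable cells read at 0, 8, 16, 24, 32 and 40 h.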
Test [7] is described as follows: qHTS RealTime-Glo MT Cell Viability Assay in HEK293 cells - 8 hour (AID 1224887). Note: nearly all actives have a fitted effect of over 50% in size. Note: potency is the fitted concentration of half-maximal effect. The procedure, abridged: as §1
Test [8] is described as follows: qHTS RealTime-Glo MT Cell Viability Assay in HepG2 cells - 0 hour (AID 1224889). Note: nearly all actives have a fitted effect of over 50% in size. The procedure, abridged: as §4
Test [9] is described as follows: A CellTox Green Cytotoxicity Assay to monitor cytotoxicity in HepG2 cells - 8 hour (AID 1224890). Note: nearly all actives have a fitted effect of over 45% in size. The procedure, abridged:
as §2

Test [10] in a line: qHTS assay to identify small molecule antagonists of the estrogen receptor alpha (ER-alpha) signaling pathway using the BG1 cell line in the presence of 0.1 nM 17-beta-estradiol - cell viability counter screen (AID 1259241). Note: nearly all actives have a fitted effect of over 40% in size. The procedure, abridged:
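Estradiol-stimulated (0.1 nM) VM7Luc4E2 cells exposed to compounds 22 hr; viability measured by fluorescence of cleaved CellTiter-Fluor substrate after 30 min.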

Test [11] is described as follows: qHTS assay to identify small molecule antagonists of the androgen receptor (AR) signaling pathway using the MDA cell line in the presence of 0.5 nM R1881 - cell viability counter screen (AID 1259242). Note: nearly all actives have a fitted effect of over 45% in size. The procedure, abridged: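 R1881 at 0.5 nM final stimulated MDA-kb2 cells during 16 hr compound treatment at 37C. Cytotoxicity read: CellTiter-Fluor fluorescence after 30 min.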

For test [12], the target named is Androgen receptor (Homo sapiens) (UniProt P10275). The test can be described thus: qHTS assay to identify small molecule antagonists of the androgen receptor (AR) signaling pathway using the MDA cell line in the presence of 0.5 nM R1881 (AID 1259243). Note: nearly all actives have a fitted effect of over 50% in size. Note: potency is the fitted concentration of half-maximal effect. The procedure, abridged: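 We exposed MDA-kb2 cells to compounds under 0.5 nM R1881 stimulation for 16 hr at 37C and quantified MMTV-driven luciferase by luminescence.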
Androgen receptor (Homo sapiens), sequence (P10275 whole entry, looked up): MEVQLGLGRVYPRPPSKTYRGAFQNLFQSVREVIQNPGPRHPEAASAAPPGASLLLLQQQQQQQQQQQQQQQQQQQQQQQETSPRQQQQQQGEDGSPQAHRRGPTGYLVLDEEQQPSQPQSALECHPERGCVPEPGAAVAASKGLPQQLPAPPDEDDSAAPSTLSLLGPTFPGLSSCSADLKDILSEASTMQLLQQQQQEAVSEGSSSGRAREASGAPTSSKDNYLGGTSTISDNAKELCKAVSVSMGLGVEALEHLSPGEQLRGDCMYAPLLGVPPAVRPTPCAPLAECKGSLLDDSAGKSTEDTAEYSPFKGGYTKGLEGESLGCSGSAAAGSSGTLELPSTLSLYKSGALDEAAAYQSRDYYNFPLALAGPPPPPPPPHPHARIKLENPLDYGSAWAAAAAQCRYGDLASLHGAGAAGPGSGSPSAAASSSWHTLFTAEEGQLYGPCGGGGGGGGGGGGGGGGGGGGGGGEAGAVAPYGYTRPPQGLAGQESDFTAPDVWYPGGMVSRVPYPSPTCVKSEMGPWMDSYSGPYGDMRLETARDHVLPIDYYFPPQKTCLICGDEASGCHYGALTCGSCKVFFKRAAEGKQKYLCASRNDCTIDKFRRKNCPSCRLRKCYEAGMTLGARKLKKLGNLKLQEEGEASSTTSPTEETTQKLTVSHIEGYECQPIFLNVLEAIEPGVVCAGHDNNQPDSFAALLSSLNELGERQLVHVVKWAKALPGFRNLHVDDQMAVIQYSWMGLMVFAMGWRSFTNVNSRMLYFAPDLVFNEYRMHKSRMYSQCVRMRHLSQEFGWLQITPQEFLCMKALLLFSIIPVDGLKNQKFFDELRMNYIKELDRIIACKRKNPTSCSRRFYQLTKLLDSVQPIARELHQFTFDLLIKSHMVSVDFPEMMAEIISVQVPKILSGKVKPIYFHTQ

Test [13] is described as follows: qHTS assay to identify small molecule HDAC inhibitors (AID 1259364).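 Note: wild-type HCT-116 cells with endogenous class I/II HDAC activity; top concentration of the series differs between compounds; nearly all actives have a fitted effect of over 45% in size.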 The method in brief: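 Relative class I and II HDAC activity is taken from the luminogenic signal in HCT-116 cells, with compound exposure 2 hr and reagent development 30 min at room temperature.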
Test [14] in a line: qHTS assay to identify small molecule HDAC inhibitors - cell viability counter screen (AID 1259365). The procedure, abridged: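 After overnight seeding at 1,500 cells per well, wild-type HCT-116 cultures took up compounds in DMSO for 2hr at 37 C. Viable cell content came from luminescence with CellTiter-Glo.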
The nature of test [15]: qHTS assay to identify small molecule agonists of the sonic hedgehog signaling (Shh) pathway - cell viability counter screen (AID 1259366). Note: nearly all actives have a fitted effect of over 50% in size. Note: potency is the fitted concentration of half-maximal effect. The method in brief:
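Same-well cytotoxicity read. Gli1-Luc reporter 3T3 cells; compounds 24hr, 37C/5% CO2; CellTiter-Fluor fluorescence.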

The nature of test [16]: qHTS assay to identify small molecule antagonists of the sonic hedgehog signaling (Shh) pathway - cell viability counter screen (AID 1259367). Note: nearly all actives have a fitted effect of over 55% in size. The method in brief: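 NIH/3T3-derived Gli1-Luc reporter cells (2,000 per well) rested 4 hr at 37 C, then received DMSO compounds plus conditioned medium. After 23 hr of treatment, CellTiter-Fluor was added for 1 hr at 37C and fluorescence read.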

Test [17] can be described thus: A CellTox Green Cytotoxicity Assay to monitor cytotoxicity in HEK293 cells - 32 hour (AID 1224881). Note: nearly all actives have a fitted effect of over 40% in size. Note: potency is the fitted concentration of half-maximal effect. The method in brief: as §3
A short description of test [18]: A CellTox Green Cytotoxicity Assay to monitor cytotoxicity in HEK293 cells - 16 hour (AID 1224888). Note: nearly all actives have a fitted effect of over 35% in size. The method in brief:
as §3

Test [19] concerns the target Estrogen receptor (Homo sapiens) (UniProt P03372). Description: qHTS assay to identify small molecule antagonists of the estrogen receptor alpha (ER-alpha) signaling pathway using the BG1 cell line in the presence of 0.1 nM 17-beta-estradiol (AID 1259244). Note: nearly all actives have a fitted effect of over 50% in size. The method in brief: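 VM7Luc4E2; 4xERE-luciferase; 0.1 nM E2 final; 22 h co-incubation, 37C; ONE-Glo luminescence after 30 min at room temperature.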

Test [20] in a line: qHTS assay to identify small molecule phospholipidosis (PLD) inducers (AID 1259344; active = well fitted curve in the direction sought with a large enough effect; an effect the other way counts as inactive or inconclusive). The method in brief: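 HepG2 cells on collagen I, attached 4 h at 37 C, were co-treated with compound and LipidTOX Red dye for 24 h at 37 C, then fixed with paraformaldehyde plus Hoechst 33342 and imaged by high-content microscopy for phospholipid accumulation.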

Estrogen receptor (Homo sapiens), sequence (P03372 whole entry, looked up): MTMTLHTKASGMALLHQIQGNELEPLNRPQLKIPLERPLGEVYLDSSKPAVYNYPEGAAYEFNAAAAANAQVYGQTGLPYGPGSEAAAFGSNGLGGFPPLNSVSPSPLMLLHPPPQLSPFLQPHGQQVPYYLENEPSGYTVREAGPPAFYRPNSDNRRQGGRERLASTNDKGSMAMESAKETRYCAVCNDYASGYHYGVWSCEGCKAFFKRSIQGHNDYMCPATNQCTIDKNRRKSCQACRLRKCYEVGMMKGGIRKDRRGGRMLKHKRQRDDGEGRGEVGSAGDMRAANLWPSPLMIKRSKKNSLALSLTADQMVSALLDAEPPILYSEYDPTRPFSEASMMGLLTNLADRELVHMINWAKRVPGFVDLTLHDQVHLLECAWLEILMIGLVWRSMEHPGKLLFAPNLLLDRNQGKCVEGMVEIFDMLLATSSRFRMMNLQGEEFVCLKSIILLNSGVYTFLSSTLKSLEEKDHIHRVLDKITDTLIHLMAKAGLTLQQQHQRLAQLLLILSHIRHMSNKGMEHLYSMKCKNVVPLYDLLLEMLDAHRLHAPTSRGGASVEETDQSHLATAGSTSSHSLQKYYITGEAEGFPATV

With `CCCCCCCCCCCCCC(=O)OCC(O)CO` (centres undefined), the Potency result in [1], in [2], in test [3], in test [4], in test [5] and in [6] was “inactive” throughout. In addition, the Potency result in test [7], in [8], in test [9], in [10], in test [11] and in test [12] was “inactive” in each case. The Potency result in [13], in test [14], in test [15] and in test [16] was “inactive” in each case.
For the molecule `CC(=O)C(C)=O`, the Potency result in test [1], in test [17], in test [2], in [5], in test [6] and in test [7] was “inactive” in each case. In addition, the Potency result in test [18], in test [8], in test [9], in test [10], in test [11] and in test [13] was “inactive” each time. Moreover, the Potency result in test [14], in test [15] and in test [16] was “inactive” in each case.
Turning to `CCCCCCCCCCCCCOS(=O)(=O)O`, the Potency entry in [1], in test [2], in [4], in [5], in test [6] and in [7] was “inactive” each time. Further, the Potency entry in test [18], in test [8], in [9], in [10], in test [11] and in test [12] was “inactive” in each case. Further, the Potency entry in test [13], in test [14], in [15] and in [16] was “inactive” each time.
As for `C1=CCC2CC=CC2C1` (centres undefined), the Potency entry in test [17], in [2], in test [3], in test [4], in test [5] and in [6] was “inactive” in each case. For the same molecule, the Potency entry in test [7], in [18], in [8], in test [9], in test [10] and in [11] was “inactive” throughout. Also, the Potency result in test [12], in test [13], in test [14], in test [15] and in [16] was “inactive” throughout.
In the case of `Oc1ccc2c(c1)Cc1ccccc1-2`, the Potency entry in test [1], in test [17], in [2], in test [5], in [18] and in test [8] was “inactive” throughout. For the same molecule, the Potency entry in test [10], in test [11], in test [13], in test [14], in [15] and in test [16] was “inactive” throughout. For the same molecule, the Potency in test [6] is 19.5 µM (active); in [7], 21.9 µM (active).
For the molecule `CC(=O)C(=O)CC(C)C`, the Potency result in test [17], in [2], in test [3], in test [4], in test [5] and in test [6] was “inactive” each time. In addition, the Potency entry in [7], in test [18], in [8], in test [9], in test [10] and in [11] was “inactive” throughout. Besides, the Potency entry in test [19], in test [13], in test [14] and in test [15] was “inactive” throughout.
With `CC1CCCC(=O)C1=O` (centres undefined), the Potency entry in test [1], in [17], in [2], in test [4], in test [5] and in [6] was “inactive” throughout. The Potency entry in [7], in [18], in test [8], in [9], in test [10] and in test [11] was “inactive” in each case. Also, the Potency entry in test [12], in test [19], in [13], in [14], in test [15] and in [16] was “inactive” each time.
Regarding `CC1C(C)(C)C2=C(C(=O)CCC2)C1(C)C` (centres undefined), the Potency result in test [1], in test [2], in [4], in test [5], in test [6] and in test [7] was “inactive” each time. For the same molecule, the Potency entry in test [18], in test [8], in [9], in [10], in test [11] and in [13] was “inactive” in each case. In addition, the Potency result in test [14], in test [15] and in test [16] was “inactive” in each case.
As to `COc1ccc(/C=C/C(=O)c2ccc(OC)cc2OC)cc1`, the Potency entry in test [1], in [17], in [2], in test [4], in test [5] and in test [6] was “inactive” each time. Also, the Potency entry in test [18], in test [8], in [9], in test [10], in [11] and in test [20] was “inactive” in each case. Besides, the Potency result in [15] and in test [16] was “inactive” in each case.
On to `COc1ccc(C(=O)NCc2ccc(OCCN(C)C)cc2)cc1OC`, for which the Potency entry in [17], in test [2], in test [3], in [4], in test [5] and in test [6] was “inactive” in each case. Moreover, the Potency result in test [7], in test [18], in [8], in test [9], in [10] and in test [11] was “inactive” throughout. The Potency result in test [19], in test [20], in [13], in test [14], in [15] and in [16] was “inactive” in each case.
For the molecule `CCCCCCC(CO)CCCC` (centres undefined), the Potency result in test [1], in [17], in test [2], in test [5], in test [6] and in [7] was “inactive” throughout. Besides, the Potency entry in [18], in test [8], in [9], in [10], in [11] and in test [14] was “inactive” each time. For the same molecule, the Potency entry in test [15] is “inactive”.
For the molecule `CC(C)(C)C1(CCc2ccc(Cl)cc2)CO1` (centres undefined), the Potency entry in [1], in [2], in test [4], in test [5], in test [6] and in test [7] was “inactive” each time. Further, the Potency result in test [18], in [8], in test [9], in test [10], in [11] and in test [19] was “inactive” throughout. Besides, the Potency entry in [13], in test [14] and in test [15] was “inactive” in each case. Moreover, in [17], the Potency is 21.9 µM (active).
For the molecule `CCN(CC)CCOC(=O)C(c1ccccc1)c1ccccc1`, the Potency result in test [17], in [2], in test [3], in [4], in [5] and in test [6] was “inactive” in each case. In addition, the Potency entry in [7], in [18], in [8], in test [9], in [10] and in test [11] was “inactive” in each case. Moreover, the Potency result in test [13], in test [14], in test [15] and in test [16] was “inactive” in each case.
In the case of `CSCC[C@H](NC(=O)[C@H](Cc1c[nH]c2ccccc12)NC(=O)CCNC(=O)OC(C)(C)C)C(=O)N[C@@H](CC(=O)O)C(=O)N[C@@H](Cc1ccccc1)C(N)=O`, the Potency result in [17], in test [2], in test [3], in test [4], in [6] and in [7] was “inactive” in each case. Moreover, the Potency entry in test [18], in test [8], in test [9], in test [10], in test [11] and in [19] was “inactive” each time. In addition, the Potency entry in [13], in test [14], in test [15] and in test [16] was “inactive” throughout.
`CC(C)c1ccc(C#N)cc1`: the Potency entry in [17], in test [2], in test [3], in [4], in [5] and in test [7] was “inactive” throughout. For the same molecule, the Potency entry in test [18], in test [8], in test [9], in [10], in test [11] and in test [13] was “inactive” throughout. The Potency entry in [14], in [15] and in test [16] was “inactive” each time. Also, the Potency in test [6] was 17.4 µM (active).
`CN(C)CC/C=C1\c2ccccc2Sc2ccc(Cl)cc21`: the Potency in test [17] was 26.8 µM (active); in test [3], 21.3 µM (active); in [6] it was 23.9 µM (active); in test [12] it was 29.8 µM (active); in [15] it was 26.6 µM (active). Further, the Potency entry in test [2], in test [10] and in test [13] was “inactive” throughout.

For the origin of these results see PubChem BioAssay (Tox21).
